Structures are written as SMILES. About 40 (0.06%) of roughly 65,000 compounds were called active. A call without a number means that no potency is given here. Calls follow the shape of the dose curve; as a rule, active = well fitted activation curve with a large enough effect; inconclusive = small, poorly fitted or top-dose-only effect; inactive = flat fitted curve, though single readings scatter. Only a selection was taken, and actives are over-represented in it overall.

This test in a line: qHTS Assay for Modulators of Hemoglobin Beta Chain Splicing. The settings on record: HBB splicing reporter cell assay, EGFP reporter with mutant IVS2-654 intron; Potency: activation; series mostly up to 46.1 µM. An excerpt: NIH Chemical Genomics Center [NCGC]
NIH Molecular Libraries Screening Centers Network [MLSCN]
PI Name: Dr. Ryszard Kole
Modulation of Alternative Splicing as Therapy
Abnormal splicing is associated with a number of diseases, including cancer and genetic diseases such as cystic fibrosis, muscular dystrophy and beta-thalassemia. Alteration of disease associated splicing patterns provides a promising target for treatment. […] Mutations in the second intron of the beta-globin gene at positions are clinically relevant and cause mis-splicing which results in an out of frame gene product.
EGFP-654 and 705 HeLa Cells as screen system.
HeLa cell lines were stably transfected with a construct in which the EGFP (enhanced green fluorescent protein) cDNA was interrupted by the second intron of the beta-globin gene (IVS2-654). The ISV2 intron contains mutations which cause mis-splicing of EGFP and premature termination of EGFP which results in a nonfluorescent protein product. […] Expression of the transgene was driven by the CMV promoter. We concluded that a low molecular weight compound, which restored correct splicing of intron 2 would also generate functional EGFP protein, resulting in a fluorescent signal. Thus, the HeLa cells that express the EGFP-654 construct can be used for high throughput screening of a chemical library.
NCGC Assay Protocol Summary:
High Throughput Screening. Freshly thawed HeLa EGFP-654 cells were seeded in 5 ul of optimem media (Invitrogen) containing 2 % fetal calf serum (Hyclone) and 1x penicillin/streptomycin (Invitrogen) at a concentration of 500 cells per well in 1536-well plates. Cells were incubated overnight at 37C in 5% CO2. The next day, cells were treated with DMSO, 500 nM antisense ISV2 654 PNA control oligo, or library compound and allowed to grow at 37C in 5% CO2 for 2 days. The PNA oligo blocked the mutation site in the intron and allowed proper (wild type) splicing to occur, resulting in full length EGFP expression and also allowed for optimization of the assay parameters. Plates were read in the Acumen Explorer (TTP Labtech) using 488 nm laser excitation and 500-520 nm emission PMT filter in a 1 x […] capture mode. Fluorescnet Fluorescent objects ranging in size from […] were measured and the total peak GFP intensity for each well was used for data analysis.
Keywords: Thalassemia, beta-thalassemia, beta-globin, EGFP, ISV2 654, ISV2 705, SSO, PNA, antisense, splicing, MLSMR, MLSCN, NIH Roadmap, qHTS, NCGC
On the technique in general: Quantitative high-throughput screening tests each substance at several concentrations.
In the case of `COc1ccc(CNc2ncncc2-c2ccccc2C)c(OC)c1`, the activation result is “inactive”. Turning to `COCCn1c(=O)c(-c2cc(F)cc(F)c2)nc2cnc(N3CCNCC3)nc21`, the activation entry was “inactive”. As for `CC(C)C[C@@H](CC(=O)N[C@@H](CCC(=O)O)CC(=O)O)NC(=O)[C@@H]1CCCC[C@H]1NC(=O)C[C@@H](NC(=O)C[C@H](CO)NC(=O)[C@@H]1CCCC[C@H]1N)C(C)C`, the activation result is “inactive”.

As to `O=C(Nc1cccc(F)c1)N1CC2(CCN(C(=O)c3cnccn3)CC2)C1`, the activation entry was “inactive”. The same measure for `CC(C)[C@@H](CC(=O)N[C@@H]1CCNC[C@H]1C(=O)N[C@H](CC(=O)N[C@@H](CCC(=O)O)CC(=O)O)Cc1ccccc1)NC(=O)C[C@H](CO)NC(=O)[C@@H]1CNCC[C@H]1N`: “inactive”; for `COCCNc1ccnc(-c2cccc(NS(C)(=O)=O)c2)n1`: “inactive”; for `COc1ccc(CNc2ncnc3ccc(-c4cccnc4)cc23)c(OC)c1`: “inactive”. In the case of `CCCC(C(=O)OCCN(CC)CC)(c1ccccc1)c1ccccc1`, the activation entry is “inactive”. As for `CCN1C(=O)c2cccc3c(N)ccc1c23`, the activation entry was “inactive”.

As to `CC(C)[C@@H](OCc1ccccc1)[C@H](C)/C=N\OC[C@@H](C)[C@H](OCc1ccccc1)C(C)C`, the activation was 4.09% [at 9.22 µM, normalised to 500 nM splice-correcting PNA] (inactive). Next, `CC(C)CC1(C(=O)NCc2ccccn2)C=CCN1C(=O)c1ccccc1` (configuration not stated): “inactive”.

In the case of `Cc1c2c(nc3ccccc13)-c1cccc(=O)n1C2`, the activation entry is “inactive”. Turning to `CO[C@H]1COC(=O)CCC[C@@H](C)[C@H](OC)COC(=O)[C@@H](C)NC(=O)C/C=C\[C@@H]1C`, the activation was 1.62% [at 9.22 µM, normalised to 500 nM splice-correcting PNA] (inactive). As for `C[C@]1(C(=O)NCCc2c[nH]c3ccccc23)C=C[C@@H](Cc2ccccc2)N1C(=O)c1ccccc1`, the activation entry is “inactive”. Next, `O=C1[C@H]2[C@H]3[C@H](O)[C@H](O)C/C(=N/OCc4ccccc4)[C@H]3CC[C@@H]2C(=O)N1Cc1ccccc1`: 0.171% [at 9.22 µM, normalised to 500 nM splice-correcting PNA] (inactive). Consider `CCCNC(=O)OC[C@@H]1O[C@H](c2ccccc2)C=C[C@@H]1Oc1ccc(OC)cc1`, for which the activation was -1.16% [at 9.22 µM, normalised to 500 nM splice-correcting PNA] (inactive). The same measure for `COc1cccc([C@H]2Oc3ccc(OC)cc3/C(=N\OCC[C@@H]3C=C[C@H](OC(C)=O)[C@H](COC(C)=O)O3)[C@@H]2O)c1`: -1.11% [at 9.22 µM, normalised to 500 nM splice-correcting PNA] (inactive).

The values above are taken from PubChem BioAssay AID925 (National Center for Advancing Translational Sciences (NCATS), 2007).
